Experimental data as given in the antibiotic and cytotoxicity screens of Wong et al. (2023).
About 3,300 (8.5%) of roughly 39,000 compounds were called active. For the sample, actives were picked, then their nearest neighbours and some compounds at random.

system: HepG2; assay: cytotoxicity call (relative viability < 0.9); conditions: 10 µM

| Structure (SMILES) | cytotoxicity call |
| --- | --- |
| CCC(C(=O)[O-])C1CCC(C)C(C(C)C(O)C(C)C(=O)C(CC)C2OC3(C=CC(O)C4(CCC(C)(C5CCC(O)(CC)C(C)O5)O4)O3)C(C)CC2C)O1.[Na+] (configuration not stated) | active |
| Br.CN1C2CC(OC(=O)C(CO)c3ccccc3)CC1C(O)C2 (racemic) | inactive |
| CCC1(O)CC(O)c2c(cc3c(c2O)C(=O)c2c(O)ccc(O)c2C3=O)C1C(=O)OC (configuration not stated) | inactive |
| COc1cc2c(c(OC)c1OC)-c1ccc(O)c(=O)cc1[C@H](N)CC2 | inactive |
| COc1cc2c(cc1OC)C1C(=O)c3ccc4c(c3OC1CO2)CC(C(C)C)O4 (configuration not stated) | active |
| C[C@H](CO)N1C[C@H](C)[C@H](CN(C)C(=O)Oc2ccc3ccccc3c2)OCc2cnnn2CCCC1=O | inactive |
| C#CC(C)(O)CC (configuration not stated) | inactive |
| [N-]=[N+]=NCc1ccccc1C[C@]1(C(=O)NCc2ccccc2)N=C(c2ccc(OCCCO)cc2)O[C@H]1c1ccccc1N=[N+]=[N-] | active |
| CCN1C[C@]2(OC(=O)c3ccccc3NC(C)=O)CC[C@@H](OC)[C@@]34[C@H]5C[C@@H]6[C@@H](OC)C[C@](O)([C@@H](C[C@@H]23)[C@@H]14)[C@]5(O)[C@H]6OC | inactive |
| N=C(N)N/N=C/c1ccc2c(c1)OCO2 | inactive |
| C[C@@H]1CN([C@@H](C)CO)C(=O)c2c(c3ccccc3n2C)-c2ccccc2CO[C@@H]1CN(C)C(=O)Oc1ccccc1 | inactive |
| NC1=NC(=O)C2(CCNCC2)N1 | inactive |
| NC(Cc1ccccc1)Cc1ccccc1 | inactive |
| C/C(=C\[C@@H](N)C(=O)O)CP(=O)(O)O | inactive |
| CC=Cc1ccc2c(c1)OCO2 | inactive |
| N[C@H]1CCCN(Cc2cccnc2)C1 | inactive |
| COC(=O)[C@@H]1[C@@H](CO)[C@@H]2Cn3c(cccc3=O)[C@H]1N2C(=O)C1CC1 | inactive |
| Cn1cnc(CCN)c1 | inactive |
| NCCc1ccc(C(=O)c2ccccc2)cc1 | inactive |
| NCCc1c[nH]c2ccccc12 | inactive |
| [N-]=[N+]=NCc1ccccc1C[C@@]1(C(=O)N2CCCCC2)N=C(c2ccc(OCCCO)cc2)O[C@@H]1c1ccccc1N=[N+]=[N-] | inactive |
| O[C@H]1[C@H]2[C@H](O)CCCN2C[C@H]1O | inactive |

| Structure (SMILES) | cytotoxicity call |
| --- | --- |
| NC1(c2cccc(Cl)c2)CC1 | inactive |
| CC(C)=CCCC1(C)C=Cc2c(O)c3c(c(CC=C(C)C)c2O1)OC12C(=CC4CC1C(C)(C)OC2(CC=C(C)C(=O)O)C4O)C3=O (configuration not stated) | inactive |
| CN1CCCCC1c1ccc(-c2cccnc2)nc1.Cl (configuration not stated) | inactive |
| c1ccc2c(c1)[nH]c1cnccc12 | inactive |
| Cc1cccc(Cc2c[nH]cn2)c1C.Cl | inactive |
| CN(C)C(=O)C(CCN1CCC(O)(c2ccc(Cl)cc2)CC1)(c1ccccc1)c1ccccc1.Cl | active |
| O=C(NCNC(=O)N[C@H]1C(=O)NC(=O)N1CO)N[C@H]1C(=O)NC(=O)N1CO | inactive |
| C1CCN2C(C3N4CCCCN34)N2C1 (configuration not stated) | inactive |
| CNCC(O)c1ccc(O)cc1.CNCC(O)c1ccc(O)cc1.O=C(O)C(O)C(O)C(=O)O (configuration not stated) | inactive |
| CCOC(=O)[C@H]1[C@@H](C=C(C)C)C1(C)C | inactive |
| O.O.O.O=C([O-])C1[O][Sb]2[O]C(=O)C([O]2)C(C(=O)[O-])[O][Sb]2[O]C(=O)C1[O]2.[K+].[K+] (configuration not stated) | active |
| CC(=O)Nc1cc([As](=O)(O)O)ccc1O | inactive |
| [N-]=[N+]=NCc1ccccc1C[C@]1(C(=O)N2CCCCC2)N=C(c2ccc(OCCCO)cc2)O[C@H]1c1ccccc1N=[N+]=[N-] | active |
| COC(=O)C[C@](O)(CCC(C)(C)O)C(=O)O[C@@H]1C(OC)=C[C@]23CCCN2CCc2cc4c(cc2[C@H]13)OCO4 | active |
| CS(=O)(=O)C1C[C@H]2CC[C@@H](C1)N2 (some centres not stated) | inactive |
| Br.COc1ccc2c(c1)C13CCCCC1C(C2)N(C)CC3 (configuration not stated) | inactive |
| Cc1csc(CCN)n1 | inactive |
| C[C@H]1CN([C@@H](C)CO)C(=O)CCCn2cc(nn2)CO[C@H]1CN(C)C(=O)Oc1cccc2ccccc12 | inactive |
| Cc1[nH]c2ccccc2c1CCN | inactive |
| NC(=O)C12CC(CN1)C2 | inactive |
| O=C1CCCC2C3CCCN4CCCC(CN12)C34 (configuration not stated) | inactive |
| NCCc1cccc2ccccc12 | inactive |

| Structure (SMILES) | cytotoxicity call |
| --- | --- |
| O=C1N[C@@H]2C(=C[C@H](O)[C@@H](O)[C@H]2O)c2cc3c(c(O)c21)OCO3 | active |
| COC1=CC2C3Cc4ccc(OC)c(O)c4C2(CCN3C)CC1=O (configuration not stated) | inactive |
| CN(C)C(=O)[C@]1(Cc2ccccc2CN=[N+]=[N-])N=C(c2ccc(OCCCO)cc2)O[C@@H]1c1ccccc1N=[N+]=[N-] | inactive |
| Oc1ccc(Cl)cc1 | inactive |
| CCCCCCCCCc1ccc(O)cc1 | active |
| NCCc1cccs1 | inactive |
| C[C@@H](N)Cc1c[nH]c2ccc(O)cc12 | inactive |
| C1CN2CN3CCN(CN1C3)C2 | inactive |
| CC1CCC2C(C)C(=O)OC3OC4(C)CCC1C32OO4 (configuration not stated) | inactive |
| CC(=O)N1CCCC[C@]12CCNC2 | inactive |
| CCNC1(c2cccs2)CCCCC1=O.Cl (configuration not stated) | inactive |
| O=C(O)c1ccc(=O)[nH]c1 | inactive |
| COC(=O)C[C@@H]1CC[C@@H]2NC[C@H](O)COC[C@H]2O1 | inactive |
| CCC1C2CC3C4N(C)c5ccccc5C45CC(C2C5O)N3C1O (configuration not stated) | inactive |
| C=C(CCCCCCCCCCCCCCCC)OOC[C@@H](COP(=O)(ON)O[C@@H]1[C@H](O)[C@H](O)[C@@H](OP(=O)(O)ON)[C@H](OP(=O)(O)ON)[C@H]1O)OOC(=C)CC/C=C/C/C=C/C/C=C/C/C=C/CCCCC (some centres not stated) | active |
| O=C1CO[C@H]2CNC[C@@H]2N1CC1CCCC1 | inactive |
| COc1ccc2c(c1)[nH]c1c(C)nccc12 | active |
| CC(C)c1cccc(C(C)C)c1O | active |
| COc1cccc2c1C(=O)c1c(O)c3c(c(O)c1C2=O)C[C@@](O)(C(=O)CO)C[C@@H]3O[C@H]1C[C@H](N2CCO[C@H](OC)C2)[C@H](O)[C@H](C)O1 | active |
| COC(=O)C[C@@H](CN)c1ccc(Cl)cc1 | inactive |
| O=C(c1ccco1)N1[C@@H]2CC[C@H]1CNC2 | inactive |
| OC1(c2cccnc2)CCNCC1 | inactive |

| Structure (SMILES) | cytotoxicity call |
| --- | --- |
| N#Cc1cnccn1 | inactive |
| CC1CC(C)C(=O)C(C(O)CC2CC(=O)NC(=O)C2)C1 (configuration not stated) | active |
| S=C=NCc1ccccc1 | active |
| CN1C[C@@H]2c3nc(N(C)C)ncc3CS(=O)(=O)[C@H]2C1 | inactive |
| CC(C)=CCCC1(C)C=Cc2c(O)c3c(c(CC=C(C)C)c2O1)OC12C(=CC4CC1C(C)(C)OC2(CC=C(C)C(=O)O)C4=O)C3=O (configuration not stated) | active |
| CC(C)(C)[C@@]1(O)C[C@H]2OC(=O)C[C@]23C(=O)O[C@H]2OC(=O)[C@@H](O)[C@]231 | inactive |
| CC(=O)OCC1=C2C(=O)[O][Zn][O]C(=O)[C@@H](N)CCCC(=O)N[C@@H]3C(=O)N2[C@@H]3SC1 | inactive |
| C[C@H]1CN([C@@H](C)CO)C(=O)CCCn2nncc2CO[C@H]1CN(C)C(=O)Oc1ccc2ccccc2c1 | inactive |
| CNC(=O)[C@H]1C[C@H]2CN(CC3CC3)C[C@H]1O2 | inactive |
| C[C@@H]1CN([C@@H](C)CO)C(=O)c2cc(NC(=O)Nc3ccccc3)ccc2O[C@@H](C)CCCCO[C@H]1CN(C)C(=O)Oc1ccccc1 | inactive |
| Cc1ccc(OC(=O)N(C)C[C@@H]2OCc3ccccc3-c3c(n(C)c4ccccc34)C(=O)N([C@@H](C)CO)C[C@H]2C)cc1 | inactive |
| OCCN1CC2(CCN(c3nccs3)C2)C1 | inactive |
| CC(N)C(O)c1ccccc1.Cl (configuration not stated) | inactive |
| C[N+](C)(C)C[C@H]1CCC[C@@H]1O | inactive |
| Cl.O=C1CCC2(O)C3Cc4ccc(O)c5c4C2(CCN3CC2CC2)C1O5 (configuration not stated) | inactive |
| C=CCC1(O)CCC2C3CCC4=CCCCC4C3CCC21C (configuration not stated) | inactive |
| C[C@@H]1CN([C@H](C)CO)C(=O)CCCn2nncc2CO[C@H]1CN(C)C(=O)Oc1ccc2ccccc2c1 | inactive |
| COC(N)=O | inactive |
| CC12CCC3C(CCC4CC(O)CCC43C)C1CCC2=O (configuration not stated) | inactive |
| CC(COc1ccc(Oc2ccccc2)cc1)Oc1ccccn1 (configuration not stated) | inactive |
| CCC1(O)C(=O)OCc2c1cc1n(c2=O)Cc2cc3ccccc3nc2-1 (configuration not stated) | active |
